In all, about 48,000 compounds went through this assay and about 13,000 (27%) showed an effect of 50% or more. Some of the results follow.
Each compound was assayed on Wolbachia pipientis (assay: Anti-Wolbachia Cell-Based Screen). Conditions: 5 µM.
Type: functional
Design: scale not given: in the data most compounds retested in dose-response had high values

SMILES | Percent Effect [%]
CC(=O)N1CCC(NC(=O)NCCCc2cn[nH]c2C)CC1 | -4.714
O=C(C1CCCN(C2CCOCC2)C1)N1Cc2ccccc2C1 (stereo not given) | 98.98
CCn1ncnc1C(C)NC(=O)COc1ccc(Cl)cc1Cl (stereo not given) | -23.74
Cn1ccnc1CNc1nccc(-c2ncnn2C)n1 | 23.33
O=C1CCC(C(=O)NCCOc2ccccc2-c2ccccc2)CN1 (stereo not given) | 30.95
COc1ccc(F)cc1CN1CCCn2nc(CNS(C)(=O)=O)cc2C1 | 6.854
COCCNC(=O)c1ccc(NCc2c(C)noc2C)cc1Cl | 99.6
Cc1nn(C)cc1-c1ccnc(N2CCN(c3ccccc3)C(=O)C2)n1 | -10.97
Cc1cnc(C(=O)N2CCCC(n3cncn3)C2)cn1 (stereo not given) | 95.37
O=C(O)C(F)(F)F.O=C(O)C(F)(F)F.O=C(c1ccnnc1)N1CCN(Cc2ccncc2)c2ncccc2C1 | 96.92
CCNc1ccnc(NCC2CNCCO2)n1 (stereo not given) | -11.04
Cc1nc(N2CCCC(OCc3ccccn3)C2)c2c(C)noc2n1 (stereo not given) | 99.09
O=C(NC1CCCc2nc(N3CCOCC3)ncc21)C1CCCCC1 (stereo not given) | 91.3
CC(NC(=O)NCC(C)(C)O)c1ccc(-c2ccncc2)cc1 (stereo not given) | -1.867
NC(=O)CCSCc1ccc(Br)c(F)c1 | -4.384
CC(C)(C)c1n[nH]c(C2CN(CCc3ccncc3)CCO2)n1 (stereo not given) | 18.66
CC(C)c1noc(Cn2ncn3cccc3c2=O)n1 | -11.32
CN(C)C(=O)CO[C@@H]1CC[C@H]2[C@H]1OCCN2c1ncccn1.O=C(O)C(F)(F)F | -13.26
O=C(O)C(F)(F)F.c1cc(CN2CCC3(CCOCC3COCC3CC3)CC2)co1 (stereo not given) | -40.89
O=C(NCc1nnc2n1CCCC2)c1ccc(C2CCCO2)s1 (stereo not given) | 101.2
CC(=O)NC1CCCN(C(=O)CNc2cccc(C)c2Cl)C1 (stereo not given) | 6.978
O=C(CC1OCCc2ccsc21)NCC1CC1 (stereo not given) | -1.416
Cc1n[nH]c(=O)c2c(NC(=O)CN3CCOCC3)oc(C)c12 | 3.045
CC(C)(C)c1cn2c(n1)C(CNCc1cnn3ccccc13)CCC2 (stereo not given) | 3.116
CC(C)CN1CC(c2nc(-c3ccsc3)c[nH]2)CC1=O (stereo not given) | -7.374
CC(C)Nc1nc2c(cc1C(=O)O)CCN(Cc1ccsc1)CC2.O=C(O)C(F)(F)F.O=C(O)C(F)(F)F | 98.93
COc1cccc2c1OCC(C(=O)N1CCN(S(C)(=O)=O)CC1)C2 (stereo not given) | 0.5994
CCc1noc(CS(=O)(=O)C(C)c2nc(C3CC3)no2)n1 (stereo not given) | -17.73

SMILES | Percent Effect [%]
COC(=O)CNC(=O)N1CCC2(CC1)CC(c1ccccc1)CN(C)C2 (stereo not given) | -8.809
Cc1ncsc1CN1CC[C@H]2OCC[C@@]2(C(=O)N2CCOCC2)C1.O=C(O)C(F)(F)F | 1.512
Cc1ccc(-c2cc(N)c(=O)n(C(C)C(=O)NC(C)C)n2)o1 (stereo not given) | 115.3
COC(=O)c1cc(NCc2cscn2)ccc1C | 4.935
Cc1nc(CNC(=O)N2CCCC(c3ncc[nH]3)C2)sc1C (stereo not given) | -13.73
CC(C)N(C)C(=O)c1coc(CN2CCN(c3ccccc3F)CC2)n1 | -13.9
CCN1CC2(CCCCN2C(=O)C2CCCCC2)CC1=O (stereo not given) | -14.04
CC(C)(O)CN1CCN(C(=O)c2ccn(-c3cccc(F)c3)n2)CC1 | -183.4
COc1cccc([C@H]2CN(CCCS(=O)(=O)N(C)C)C[C@@H]2N)c1 | -12.77
Cc1cc(C)cc(CNCCS(=O)(=O)N2CCOCC2)c1 | -11.28
Cc1noc([C@H]2CC[C@@H]3[C@@H](CCN3c3ncccn3)O2)n1 | 101.9
COc1ccc(C(C(=O)O)N2CCCN(C3CCCCC3)CC2)cn1 (stereo not given) | 6.723
CCCn1cc(Cl)c(C(=O)N2C[C@H]3C[C@H](OC)C[C@H]3C2)n1 | 128.4
NC(=O)CN1CCC(C(=O)NCC(O)c2cccc(F)c2)CC1 (stereo not given) | 3.405
CC(C1CC1)N(C)Cc1nnc(-c2ccco2)o1 (stereo not given) | -0.554
C=Cc1ccc(C(=O)N2CCCC(Nc3ccc(F)cc3)C2)cc1 (stereo not given) | -17.89
CN(C)CCN1CC(C(=O)N2CCC(c3cccc(O)c3)CC2)CC1=O (stereo not given) | -14.83
CCN1CCC(CNCc2cc(OC)ccc2OC)C1 (stereo not given) | 4.75
CCc1nc(NS(=O)(=O)c2cc(C)ccc2Br)no1 | -0.5408
CN[C@@H](CO)C(=O)NCc1cc2n(n1)CCCN(C1CCCCC1)C2 | 120.8
CN(Cc1cc2n(n1)CCCN(C(=O)N1CCCC1)C2)Cc1nccs1 | 94.61
c1ccc2oc(N3CCn4c(nnc4C4CC4)C3)nc2c1 | -3.429
Cc1cc(CNC(=O)C2CCC(=O)N(Cc3ccccc3F)C2)on1 (stereo not given) | -7.53
Cc1ccc(NC(=O)CNC(C)CN2CCOCC2)c(F)c1 (stereo not given) | 11.35
COc1cc(N(C)Cc2noc(CC(C)C)n2)ncn1 | 117.3
O=C(O)C(F)(F)F.O=C1COC2(CCN(c3ccccn3)CC2)CN1 | -3.085
O=C(c1ccc(S(=O)(=O)NC2CCC2)cc1)N1CC[C@H]2CNC[C@H]21 | -0.3981

— ChEMBL document CHEMBL3988442, “University of Dundee, Small-Polar-MMV Screening Library” (2021)
